Data from PubChem BioAssay.
Results filed as inconclusive are left out. The source made the active and inactive calls.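 The calls were made as follows, unless noted: active = normalized viability below 100% at a tested concentration; inactive = the rest.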

Columns and labels:
[1] = viability loss in pontine glioma line – cell-based, SU-DIPG-XVII, MIPE5.0, CellTiter-Glo, qHTS, dose response (AID 1347060; cut-off not given, nearly all actives have AC50 up to about 26 µM;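 also: cells exposed to compound for 48 hours before viability readout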); settings: CellTiter-Glo ATP luminescence
[2] = viability loss in pontine glioma line – cell-based, JHH-DIPG-1, MIPE4.0, CellTiter-Glo, qHTS, dose response (AID 1347062; cut-off not given, nearly all actives have AC50 up to about 27 µM;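 also: cells exposed to compound for two days before readout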); settings: JHH-DIPG-1 viability, CellTiter-Glo ATP luminescence
[3] = viability loss in pontine glioma line – cell-based, SU-DIPG-IV, MIPE4.0, CellTiter-Glo, qHTS, dose response (AID 1347063; cut-off not given, nearly all actives have AC50 up to about 30 µM;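 also: compound exposure lasted 48 hours before the viability readout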); settings: CellTiter-Glo ATP luminescence
[4] = viability loss in pontine glioma line – cell-based, SU-DIPG-XXV, MIPE5.0, CellTiter-Glo, qHTS, dose response (AID 1347065; cut-off not given, nearly all actives have AC50 up to about 26 µM;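 also: cells exposed to compound for 48 hours before ATP readout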); settings: CellTiter-Glo ATP luminescence
[5] = growth inhibition of DIPG cells – cell-based, MIPE4.0 library, CellTiter-Glo luminescence, qHTS (AID 1347066; cut-off not given, nearly all actives have AC50 up to about 30 µM;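 also: cells exposed to compound for 48 hours before readout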); settings: SU-DIPG-VI viability, CellTiter-Glo ATP luminescence
[6] = JHH-DIPG-1 glioma cell viability, MIPE5.0 library, CellTiter-Glo luminescence, qHTS (AID 1347067; cut-off not given, nearly all actives have AC50 up to about 26 µM;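 also: cells exposed to compound for 48 hours before readout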); settings: JHH-DIPG-1 glioma viability, CellTiter-Glo ATP luminescence
[7] = growth inhibition of DIPG cells – cell-based, MIPE5.0 library, qHTS (AID 1347068; cut-off not given, nearly all actives have IC50 up to about 30 µM;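 also: cells exposed to compound for 48 hours before viability readout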); settings: SU-DIPG-XXV viability
[8] = viability loss with induced miR-34 in A549 – imaging, A549 dox-inducible miR-34, nuclei and caspase counts, primary screen (AID 1347080;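 active = compounds whose cell count with miR-34 switched on is under 0.7 times the count with it off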); settings: A549 miR-34 inducible, Hoechst nuclei count, 48 h
[9] = MELAS cybrid and Rieske KO viability enhancers – cell-based, MELAS cybrids, Rieske KO mouse fibroblasts, CellTiter-Glo, primary screen (AID 1508586;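 active = mean z-score across replicates of 1.96 or higher in either the MELAS or the Rieske mutant cell line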;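 also: z relative to plate mean and SD of compound and empty wells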); settings: low glucose
[10] = compounds altering HSF1 focus formation in cells – imaging, Selleck Cancer Library (AID 1347162; in the data active = plate-normalised HSF1 focus index below about 0.46); settings: human cells, HSF1 nuclear foci imaging, at 10 µM; SSMD: measured here: HSF1 foci SSMD mean; cell count: measured here: cell number; plate-normalised HSF1 focus index: stronger effect = lower value
[11] = drug combination growth inhibition, ovarian cancer – cell-based, oncology-focused library, rucaparib conditional, profiling panel (AID 1508598); settings: patient-derived ovarian cancer cells, CellTiter-Glo viability, 144 h, stronger effect = lower value
[12] = viability loss in pontine glioma line – cell-based, SU-DIPG-XIII, MIPE5.0, CellTiter-Glo, qHTS, dose response (AID 1347064; cut-off not given, nearly all actives have AC50 up to about 23 µM;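 also: cells exposed to compound for 48 hours before the viability read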); settings: CellTiter-Glo ATP luminescence
[13] = stronger effect = lower value, cell number ratio, induced over uninduced
[14] = measured here: relative caspase fold change +Dox/-Dox
[15] = measured here: total cells with miR-34 induction, stronger effect = lower value
[16] = measured here: total cells without miR-34 induction
[17] = MELAS cybrid survival, CellTiter-Glo 48 h, stronger effect = higher value
[18] = Rieske KO mouse fibroblast survival, CellTiter-Glo 72 h
[19] = at 0.000305 µM, OCI-C5x cells, with rucaparib 10 µM, 100% = cells with rucaparib alone
[20] = at 0.000305 µM, OCI-C5x cells, without rucaparib
[21] = at 0.000305 µM, OCI-P5x cells, with rucaparib 20 µM, 100% = cells with rucaparib alone
[22] = at 0.000305 µM, OCI-P5x cells, without rucaparib
[23] = at 0.00122 µM, OCI-C5x cells, with rucaparib 10 µM, 100% = cells with rucaparib alone
[24] = at 0.00122 µM, OCI-C5x cells, without rucaparib
[25] = at 0.00122 µM, OCI-P5x cells, with rucaparib 20 µM, 100% = cells with rucaparib alone
[26] = at 0.00122 µM, OCI-P5x cells, without rucaparib
[27] = at 0.00488 µM, OCI-C5x cells, with rucaparib 10 µM, 100% = cells with rucaparib alone
[28] = at 0.00488 µM, OCI-C5x cells, without rucaparib
[29] = at 0.00488 µM, OCI-P5x cells, with rucaparib 20 µM, 100% = cells with rucaparib alone
[30] = at 0.00488 µM, OCI-P5x cells, without rucaparib
[31] = at 0.0195 µM, OCI-C5x cells, with rucaparib 10 µM, 100% = cells with rucaparib alone
[32] = at 0.0195 µM, OCI-C5x cells, without rucaparib
[33] = at 0.0195 µM, OCI-P5x cells, with rucaparib 20 µM, 100% = cells with rucaparib alone
[34] = at 0.0195 µM, OCI-P5x cells, without rucaparib
[35] = at 0.0781 µM, OCI-C5x cells, with rucaparib 10 µM, 100% = cells with rucaparib alone
[36] = at 0.0781 µM, OCI-C5x cells, without rucaparib
[37] = at 0.0781 µM, OCI-P5x cells, with rucaparib 20 µM, 100% = cells with rucaparib alone
[38] = at 0.0781 µM, OCI-P5x cells, without rucaparib
[39] = at 0.313 µM, OCI-C5x cells, with rucaparib 10 µM, 100% = cells with rucaparib alone
[40] = at 0.313 µM, OCI-C5x cells, without rucaparib
[41] = at 0.313 µM, OCI-P5x cells, with rucaparib 20 µM, 100% = cells with rucaparib alone
[42] = at 0.313 µM, OCI-P5x cells, without rucaparib
[43] = at 1.25 µM, OCI-C5x cells, with rucaparib 10 µM, 100% = cells with rucaparib alone
[44] = at 1.25 µM, OCI-C5x cells, without rucaparib
[45] = at 1.25 µM, OCI-P5x cells, with rucaparib 20 µM, 100% = cells with rucaparib alone
[46] = at 1.25 µM, OCI-P5x cells, without rucaparib
[47] = at 5 µM, OCI-C5x cells, with rucaparib 10 µM, 100% = cells with rucaparib alone
[48] = at 5 µM, OCI-C5x cells, without rucaparib
[49] = at 5 µM, OCI-P5x cells, with rucaparib 20 µM, 100% = cells with rucaparib alone
[50] = at 5 µM, OCI-P5x cells, without rucaparib

CC(C)c1cnn2c(NCc3ccccc3)cc(NCCCCCCN)nc12
-0.75: z-score [9, 18]
8080: cell count [8, 16]
inactive: fold change [8, 13] 0.98 | z-score [9, 17] -0.424
7920: cell count [8, 15]
active: AC50 [1] 18.6 µM | AC50 [2] 20.9 µM | AC50 [3] 18.7 µM | AC50 [4] 18.6 µM | AC50 [5] 23.5 µM | AC50 [6] 26.3 µM | IC50 [7] 23.5 µM
0.679: fold change [8, 14]

O=C(O)c1ccc2c(c1)nc(Nc1cccc(Cl)c1)c1ccncc12
0.974: fold change [8, 14]
0.462: SSMD [10]
6500: cell count [8, 16]
-0.116: z-score [9, 18]
active: AC50 [1] 8.33 µM | AC50 [2] 16.6 µM | AC50 [3] 7.43 µM | AC50 [4] 4.68 µM | AC50 [6] 2.95 µM | IC50 [7] 7.42 µM | viability [11, 25] 98.4% | viability [11, 29] 94% | viability [11, 31] 98% | viability [11, 33] 96% | viability [11, 35] 99.7% | viability [11, 37] 98.9% | viability [11, 39] 96.1% | viability [11, 41] 94.3% | viability [11, 43] 68.3% | viability [11, 44] 91.5% | viability [11, 45] 74.7% | viability [11, 46] 89.4% | viability [11, 47] 43.6% | viability [11, 48] 88.1% | viability [11, 49] 33.3% | viability [11, 50] 35.6%
inactive: fold change [8, 13] 0.797 | plate-normalised HSF1 focus index [10] 1.02 | z-score [9, 17] -0.486 | viability [11, 19] 103% | viability [11, 20] 125% | viability [11, 21] 103% | viability [11, 22] 105% | viability [11, 23] 119% | viability [11, 24] 130% | viability [11, 26] 111% | viability [11, 27] 106% | viability [11, 28] 118% | viability [11, 30] 104% | viability [11, 32] 126% | viability [11, 34] 115% | viability [11, 36] 116% | viability [11, 38] 110% | viability [11, 40] 115% | viability [11, 42] 107%
5180: cell count [8, 15]
7390: cell count [10]

O=C(NC1CCNCC1)c1[nH]ncc1NC(=O)c1c(Cl)cccc1Cl
1260: cell count [8, 16]
1340: cell count [8, 15]
7300: cell count [10]
-4.94: SSMD [10]
inactive: outcome [5] | fold change [8, 13] 1.06 | plate-normalised HSF1 focus index [10] 0.823 | z-score [9, 17] 0.31 | viability [11, 19] 126% | viability [11, 20] 105% | viability [11, 23] 116% | viability [11, 24] 113% | viability [11, 26] 103% | viability [11, 27] 118% | viability [11, 28] 117% | viability [11, 29] 103% | viability [11, 30] 105% | viability [11, 31] 110% | viability [11, 32] 118% | viability [11, 35] 108% | viability [11, 36] 118%
-1.14: z-score [9, 18]
0.925: fold change [8, 14]
active: AC50 [1] 6.61 µM | AC50 [2] 0.418 µM | AC50 [3] 0.935 µM | AC50 [4] 7.42 µM | AC50 [6] 1.86 µM | IC50 [7] 4.68 µM | viability [11, 21] 89.7% | viability [11, 22] 97.4% | viability [11, 25] 95.9% | viability [11, 33] 96.7% | viability [11, 34] 99% | viability [11, 37] 93.7% | viability [11, 38] 89.4% | viability [11, 39] 86.2% | viability [11, 40] 99.6% | viability [11, 41] 88% | viability [11, 42] 78.2% | viability [11, 43] 10.3% | viability [11, 44] 13.9% | viability [11, 45] 20.4% | viability [11, 46] 15.8% | viability [11, 47] 13% | viability [11, 48] 12.2% | viability [11, 49] 17.1% | viability [11, 50] 14%

O=C(c1ccc(/C=C/c2n[nH]c3ccccc23)cc1)N1CCNCC1
active: AC50 [1] 5.9 µM | AC50 [2] 23.5 µM | AC50 [12] 8.33 µM | AC50 [4] 4.68 µM

CNC(=O)Nc1ccc(-c2nc(N3CC4CCC(C3)O4)c3cnn(C4CCC5(CC4)OCCO5)c3n2)cc1
0.588: fold change [8, 14]
3320: cell count [8, 16]
active: AC50 [1] 0.742 µM | AC50 [2] 1.87 µM | AC50 [3] 0.0264 µM | AC50 [4] 0.332 µM | AC50 [6] 1.48 µM | IC50 [7] 1.86 µM | z-score [9, 17] 3.93
inactive: fold change [8, 13] 1.12
3730: cell count [8, 15]
-1.7: z-score [9, 18]

CC(C)CC(=O)Nc1n[nH]c2c1CN(C(=O)C1CCN(C)CC1)C2(C)C
7270: cell count [10]
0.942: fold change [8, 14]
1210: cell count [8, 16]
1320: cell count [8, 15]
active: AC50 [1] 6.61 µM | AC50 [2] 1.05 µM | AC50 [3] 2.35 µM | AC50 [4] 10.5 µM | AC50 [6] 4.17 µM | IC50 [7] 10.5 µM | z-score [9, 17] 2.08 | viability [11, 29] 95.7% | viability [11, 33] 75.5% | viability [11, 34] 92.9% | viability [11, 41] 99.5% | viability [11, 42] 96% | viability [11, 45] 75.7% | viability [11, 46] 69% | viability [11, 47] 45.8% | viability [11, 48] 69.4% | viability [11, 49] 25.6% | viability [11, 50] 6.68%
inactive: fold change [8, 13] 1.09 | plate-normalised HSF1 focus index [10] 0.661 | viability [11, 19] 123% | viability [11, 20] 128% | viability [11, 21] 101% | viability [11, 22] 115% | viability [11, 23] 108% | viability [11, 24] 125% | viability [11, 25] 101% | viability [11, 26] 118% | viability [11, 27] 120% | viability [11, 28] 128% | viability [11, 30] 112% | viability [11, 31] 120% | viability [11, 32] 130% | viability [11, 35] 112% | viability [11, 36] 134% | viability [11, 37] 107% | viability [11, 38] 122% | viability [11, 39] 109% | viability [11, 40] 118% | viability [11, 43] 109% | viability [11, 44] 113%
-5.41: SSMD [10]
-0.842: z-score [9, 18]
